PolyA inhibitor – polyadenylation inhibitors in yeast reporter cells, primary screen, luminescence, S. cerevisiae; S. cerevisiae SKY197-pL101 polyadenylation reporter, beta-gal luminescence; efflux-impaired pdr1/pdr3 knockout yeast; score 100 = 6 SD above DMSO; activity score, % at 12 µM; hit rate 0.02% among 300,000;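 active means lowest replicate activity score at least 50, where 100 means six control SD above control mean; inconclusive means lowest score under 50 but half or more replicates reach 50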;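 further: yeast exposed to compound for 9 h at 30 °C; higher score means more reporter readthrough which indicates perturbed polyadenylation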
IDE cell inh – human IDE inhibitors in live cells, primary screen, fluorescence polarization, HEK cells, FAbetaB substrate | Insulin-degrading enzyme (Homo sapiens), P14735 | FAbetaB cleavage | hit rate 0.41% among 320,000 | inhibition, % at 5.59 µM;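 active means percent inhibition above the average of all tested compounds plus 3 SD, set per screening campaign, cut at about 16% in these data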;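 further: IDE supplied by intact live HEK cells; FP after avidin binding of uncleaved biotin substrate so inhibition keeps polarization high; 0% = DMSO wells and 100% = 60 µM reference IDE inhibitor Ii1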
IDE act – human IDE activators in live cells, primary screen, fluorescence polarization, HEK cells, FAbeta-B substrate; Insulin-degrading enzyme (Homo sapiens), P14735; FAbeta-B cleavage; 0% vehicle, 100% cell-free pure enzyme wells; activation, % at 5.96 µM; hit rate 0.073% among 340,000; AID 493087, 2011;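 active means activation above the mean of all tested compounds plus 3 SD, set per screening campaign, cut at about 17% in these data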
ALR inh – inhibitors of human ALR sulfhydryl oxidase, primary screen, biochemical, H2O2 detection, HRP-luminol luminescence, single point | purified ALR, DTT oxidation | FAD-linked sulfhydryl oxidase ALR (Homo sapiens), P55789 | inhibition, % (test concentration not listed) | hit rate 3.8% among 290,000;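 active means mean replicate inhibition above about 79%, with every replicate also reaching it, limit read from the data; inconclusive means only one of the two criteria met; inactive means mean below limit and not every replicate reaching it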
M18AAP inhibitor – PfM18AAP inhibitors, malaria aminopeptidase, primary screen, biochemical, QFRET, recombinant enzyme; H-Glu-NHMec fluorogenic cleavage; AID 1822, 2009; hit rate 1.2% among 290,000; inhibition, % at 7.35 µM;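 active means inhibition above the campaign mean inhibition over all tested compounds plus 3 SD, cut at about 28% in these data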;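 further: 0% = plate median of test compound wells and 100% = 2 mM ZnCl2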
CaV13 FRET inh – Disruptors of the CACNA1D IQ motif to Ca2+-dependent inactivation inhibitor domain association, primary screening, Förster resonance energy transfer in intact living …. inhibition, % at 12.3 µM. hit rate 0.098% among 340,000. HEK cells, CFP/YFP FRET ICDI-IQ, plate reader, 10 min; percent FRET-ratio fall versus neutral wells;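 active means mean replicate inhibition of at least 30% and at least 1% of replicates passing that level; inconclusive means only one of the two criteria is met; inactive means neither criterion is met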;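 further: 0% = median of the neutral control wells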
Numbers without * were called inactive; ? = inconclusive; / = no result given. Most compounds without a hit are left out; they make up all but 4.1% or so of the library.

SMILES	PolyA inhibitor	IDE cell inh	IDE act	ALR inh	M18AAP inhibitor	CaV13 FRET inh
CC(C)CCCn1c(O)c(/C=C2/C=CC=N2)c(=O)[nH]c1=O	-22	0	1	98*	13	-5
N#Cc1cc(F)c(N2CCNCC2)cc1Cl	7	-1	5	93*	-7	-4
CC/C(=N\Nc1ccccc1)c1c(O)n(-c2ccc(OC)cc2)c(=O)[nH]c1=O	-6	-6	-4	99*	15	-6
Cc1cc(C)cc(N2C(=O)NC(=O)/C(=C\C=C\c3ccco3)C2=O)c1	9	8	-8	96*	19	-5
COC(=O)C1C(OC(=O)c2ccccc2)CC2CCC1N2C (stereo unspecified)	?	2	1	1	3	/
CN1CCN(c2ccc(N)c(N3CCN(C)CC3)c2)CC1	7	3	2	/	30*	-4
C=CCn1c(O)c(C(C)=Nc2ccc3c(c2)CCC3)c(=O)[nH]c1=O	-5	4	1	-2	1	-5
CN1C(=O)c2ccccc2NC(=O)[C@]12O[C@@H]2c1ccccc1	0	7	6	98*	4	/
O=P(O)(O)/C=C(\Cl)c1ccccc1	-2	-1	9	0	5	-3
CNS(=O)(=O)c1ccc(-c2ccc(C=C3C(=O)NC(=O)NC3=O)o2)cc1	-5	1	-1	88*	-2	26
COc1ccccc1OCC(=O)N1CCCC(N2CCN(c3ccc(F)cc3)CC2)C1 (stereo unspecified)	10	/	1	95*	-2	-3
O=c1c2ccccc2nc(/C=C/c2ccccc2)n1-c1ccc(O)cc1	-9	7	3	-1	4	-5
O=c1[nH]c(O)c(N=Nc2ccc(S(=O)(=O)N3CCOCC3)cc2)c(=O)[nH]1	-4	-3	-2	-3	-5	10
O=P(CN1CCN(c2ccccc2)CC1)(N1CCCCC1)N1CCCCC1	1	4	2	99*	-6	-9
COC(=O)C1=C(c2ccccc2)C[C@@H]2CC[C@H]1N2C(=O)NC1CCCCC1	20	0	1	20	/	-3
Cc1cccc(N2C(=O)NC(=O)/C(=C\c3ccc4c(c3)CCCN4Cc3ccccc3)C2=O)c1	-6	1	1	1	3	-5
C1CCC2CCCCC2C1 (stereo unspecified)	/	7	2	8	/	/
COc1cc2c(cc1O)[C@@H]1Cc3ccc(OC)c(O)c3CN1CC2	/	7	-4	54	/	-6
CCN(CC)c1ccc(/C=C2\C(=O)NC(=O)N(Cc3ccco3)C2=O)cc1	-7	5	-4	/	12	-5
CN1CCN(c2ccc(N)cc2)CC1	15	1	2	99*	-5	-6
CCC(=Nc1cc(OC)ccc1OC)c1c(O)[nH]c(=O)[nH]c1=O	20	10	2	-12	29*	-3
CCC(=O)c1cn(Cc2ccccc2C#N)c2ccccc12	-15	0	-2	0	-9	/
COc1cc2c(cc1O)C[C@H]1c3c(cc(O)c(OC)c3-2)CCN1C	/	2	7	98*	/	-5
OC(CCNCCc1c[nH]c2ccccc12)C(F)(F)Cl (stereo unspecified)	8	0	10	9	-2	-6
CCCN1CCc2cc(O)cc3c2[C@H]1Cc1ccc(O)c(O)c1-3	9	-1	-12	99*	/	-5
SMILES	PolyA inhibitor	IDE cell inh	IDE act	ALR inh	M18AAP inhibitor	CaV13 FRET inh
FC(F)(F)c1ccc2c(c1)N(CCCN1CCN(CCCl)CC1)c1ccccc1S2	6	-7	6	99*	-6	-2
CN(C(=O)c1ccc(Cl)nc1)C1(c2ccccc2Cl)CCCCC1=O (stereo unspecified)	-7	2	-2	-7	-5	-5
COc1ccc2c(c1)NP(=S)(Oc1ccccc1)N2 (stereo unspecified)	-15	-4	1	98*	-32	-19
Clc1cccc(N2Cc3cc(-c4ccccc4)ccc3-n3nncc3C2)c1	/	/	/	/	/	-9
O=C(O)CCn1cc(C=C2C(=O)NC(=O)NC2=O)c(-c2ccc(Br)cc2)n1	20	3	-4	87*	-3	-7
O=C1NC2C(=CC(O)C(O)C2O)c2cc3c(c(O)c21)OCO3 (stereo unspecified)	/	/	-1	/	/	-7
CCOc1ccc(-c2c(C)n(-c3ccc(OCC)cc3)c3[n+]2CCCCC3)cc1	0	5	5	-12	9	-3
COc1ccc(NP2(=O)OCC(C)(N)CO2)cc1 (stereo unspecified)	/	/	2	/	/	-9
N#CC(C#N)=Cc1ccc(O)c(O)c1	/	0	7	98*	/	-4
Cc1ccccc1-n1c(/C=C/c2ccccn2)nc2ccccc2c1=O	-2	2	-2	-4	6	-4
COc1ccc(-n2c(O)c(/C=C3\C=Nc4ccc(Br)cc43)c(=O)[nH]c2=O)c(OC)c1	9	-3	-2	97*	24	-24
O=C(O)c1ccc(/C=C/c2nc3ccccc3c(=O)n2-c2ccc(Br)cc2)cc1	0	-1	0	8	7	-3
CC1CN=C(Nc2ccc(N(C)C)cc2)S1 (stereo unspecified)	11	0	3	89*	2	-5
COc1ccc(N2CCN(C(CNC(=O)Oc3ccccc3)c3cccnc3)CC2)cc1 (stereo unspecified)	3	-1	0	85*	1	-11
O=c1[nH]c2ccccc2n1C1CCN(C(CCc2ccccc2)c2nnnn2C2CCCC2)CC1 (stereo unspecified)	/	/	/	/	/	-5
O=C1NC(=O)C(CCc2ccncc2)(CCc2ccccn2)C(=O)N1c1ccc(Br)cc1 (stereo unspecified)	2	0	5	-9	4	-7
CC12CC(c3ccccc3O1)C(C(=O)OCc1ccccc1)C(=O)N2 (stereo unspecified)	2	-4	3	-15	0	99*
Cc1cc(/C=C2\C(=O)NC(=O)N(c3ccc(F)cc3)C2=O)c(C)n1-c1cccc(C(=O)O)c1	22	6	/	29	13	-11
C/C(O)=C(\C#N)C(=O)Nc1cc(Br)ccc1Br	/	1	4	97*	/	-5
O=[N+]([O-])c1ccc(N2CCCCCC2)c2nonc12	-8	-21	-68	-11	6	-4
